Experimental data: ChEMBL document CHEMBL3433997, “St. Jude Leishmania screening dataset” (2016)

Columns and labels:
Type in all cases: functional
[1] = molecular target: Solute carrier family 2, facilitated glucose transporter member 1 (Homo sapiens) (UniProt P11166); assay: ST_JUDE_LEISH: Cytotoxicity at 2uM final concentration against transgenic Leishmania Mexicana promastigotes LmGLUT1 that are glucose transport deficient and complemented with the human glucose transporter GLUT1. Activity is measured by DNA content using SYBR green in vitro
[2] = molecular target: Hexose transporter 1 (Plasmodium falciparum) (UniProt O97467); assay: ST_JUDE_LEISH: Cytotoxicity at 2uM final concentration against transgenic Leishmania Mexicana promastigotes LmPfHT that are glucose transport deficient and complemented with the Plasmodium falciparum hexose transporter. Activity is measured by DNA content using SYBR green in vitro
[3] = molecular target: Glucose transporter (Leishmania mexicana) (UniProt O61059); assay: ST_JUDE_LEISH: Cytotoxicity at 2uM final concentration against transgenic Leishmania Mexicana promastigotes LmGT2 that are glucose transport deficient and complemented with the L. Mexicana glucose transporter 2. Activity is measured by DNA content using SYBR green in vitro

Chain of Solute carrier family 2, facilitated glucose transporter member 1 (Homo sapiens) (P11166 whole entry): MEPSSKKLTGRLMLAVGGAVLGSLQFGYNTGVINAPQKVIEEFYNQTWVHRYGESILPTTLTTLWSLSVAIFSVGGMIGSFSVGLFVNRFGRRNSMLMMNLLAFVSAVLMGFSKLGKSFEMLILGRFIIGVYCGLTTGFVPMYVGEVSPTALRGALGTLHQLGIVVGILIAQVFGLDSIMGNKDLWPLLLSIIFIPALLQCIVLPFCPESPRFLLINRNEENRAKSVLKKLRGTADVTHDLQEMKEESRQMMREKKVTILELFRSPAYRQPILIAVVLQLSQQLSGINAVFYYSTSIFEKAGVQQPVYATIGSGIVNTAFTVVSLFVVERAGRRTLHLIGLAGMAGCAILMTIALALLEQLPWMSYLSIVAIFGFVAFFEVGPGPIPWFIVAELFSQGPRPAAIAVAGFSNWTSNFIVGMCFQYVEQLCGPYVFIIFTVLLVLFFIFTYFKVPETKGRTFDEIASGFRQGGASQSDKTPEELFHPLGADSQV

Compound | inhibition [1] | inhibition [2] | inhibition [3]
COc1ccc(CCN(Cc2cccs2)C(=O)c2cc3sccc3n2C)cc1OC | 0.3% | 0.45% | 0.18%
CCCn1c(Sc2ccc(C#N)c([N+](=O)[O-])c2)nnc1-c1ccc(Cl)cc1 | 2.12% | 3.28% | 2.23%
NC1CCCN(Cc2cccc(-c3ccc(-c4nc5cc(C(F)(F)F)ccc5[nH]4)cc3)c2)C1 (stereo unspecified) | 2.3% | 0.39% | 2.55%
CC(C)(C)Nc1cc(C2CC2)nc(-c2ccccn2)n1 | 2.01% | 4.26% | 3.05%
Cn1c(-c2ccccc2)cc2c3c(N)nc(N)nc3ccc21 | 105% | 104% | 98.2%
c1ccc2nc(NCCCCCCCCNc3ccc4ccccc4n3)ccc2c1 | 5.37% | 3.68% | 4.58%
CCNc1c2ccc(Cl)cc2nc2ccc(OC)cc12 | 2.46% | 4.37% | 1.15%
Cc1cccc(Cn2ccc3c(N)nc(N)nc32)c1 | 4.57% | 3.14% | 3.04%
OCCN1CCN(c2ccc(Nc3ccnc4cc5ccccc5cc34)cc2)CC1 | 28.2% | 33.3% | 21.7%
O=C(Cc1cc(F)cc(F)c1)NC1CCN(c2ccnc3cc(Cl)ccc23)C1 (stereo unspecified) | 1.93% | 1.66% | 2.22%
CN(C)CCCNCc1ccc(-c2ccc(CNCCOc3ccccc3)cc2)cc1 | 2.4% | 4.11% | 2.46%
N=C(N)NCCCN(Cc1ccccc1)c1ccc(Cl)cc1 | 7.39% | 4.12% | 4.83%
O=C(N[C@@H](Cc1ccccc1)C(=O)NCc1cccc2ccccc12)c1ccc(O)c(-c2ccc(Cl)c(Cl)c2)c1 | 0.35% | 2.09% | 0.79%
FC(F)(F)c1ccc2[nH]c(-c3cccc(-c4cccc(CN5CCN(c6ccncc6)CC5)c4)c3)nc2c1 | 1.83% | 2.18% | 3.38%
Cc1ccccc1C1CCN(C2CCC(NC(=O)/C=C/c3ccc(F)cc3)CC2)CC1 (stereo unspecified) | -1.42% | -0.14% | 0.53%
O=C(NC1CCCc2ccccc21)[C@@H]1CCCN1C(=O)c1ccc(O)c(-c2ccc(Cl)c(Cl)c2)c1 (stereo partly specified) | 0.06% | -0.61% | -0.01%
CCC1CCc2cc(N)cc(-c3nc4c(c(C)nn4CC)c(=O)[nH]3)c2O1 (stereo unspecified) | 5.2% | 4.15% | 3.42%
Cc1ccc(-c2cc(C(=O)Nc3ccc(S(=O)(=O)N4CCCCC4C)cc3)n[nH]2)c(O)c1 (stereo unspecified) | -0.81% | -0.31% | -0.79%
O=c1cc(NCCCNCc2ccc(C(F)(F)F)s2)[nH]c2ccccc12 | -0.41% | 0.6% | 0.9%

Compound | inhibition [1] | inhibition [2] | inhibition [3]
O=[N+]([O-])c1ccc(Oc2ccccc2CNCC2CCN(CC3CCCCC3)CC2)cc1 | 13.6% | 15.7% | 7.15%
CC(C)(c1ccccc1)c1ccc(O)c(CN2CCOCC2)c1 | -0.49% | -1.3% | -0.41%
CC(C)c1ccc(N(CC(=O)N/N=C/c2ccc(C(F)(F)F)cc2)S(=O)(=O)c2ccc(C(F)(F)F)cc2)cc1 | 4.88% | 2.56% | 3.25%
Cc1cc(N2CCNCC2)c2cc(NC(=O)Nc3ccc(Cl)c(Cl)c3)ccc2n1 | 3.19% | 3.7% | 3.64%
COc1cccc(OC)c1OCCCON1C(=N)N=C(N)NC1(C)C | 1.91% | 1.49% | 2.31%
C=CCC(C(=O)Nc1ccnc2ccc(OC)cc12)C1CCN(CCCCCCC)CC1 (stereo unspecified) | 1.74% | 1.29% | 0.87%
N#Cc1cccc(Nc2nccc(NCC(O)c3cccc(C(F)(F)F)c3)n2)c1 (stereo unspecified) | 4.68% | 3.25% | -3.38%
O=C(CCc1c[nH]cn1)Nc1cccc(-c2cccc(-c3nc4cc(C(F)(F)F)ccc4[nH]3)c2)c1 | -0.34% | 0.58% | 0.79%
CCc1cc(-c2onc(C(F)(F)F)c2-c2ccccc2)c(O)cc1OC | 3.95% | 3.34% | 7.43%
COc1ccc2ncc(Cl)c([C@H](O)CN3CCC(NCc4cc5c(cn4)OCCO5)CC3)c2c1 | 11% | 7.96% | 6.66%
O=C(Nc1ccc(CN2CCOCC2)cc1)c1ccc(-c2ccc(Br)cc2)o1 | 2.45% | 0.46% | -2.23%
OCCOCn1cnc2cnc(N[C@H]3OC[C@H](O)[C@@H](O)[C@@H]3O)nc21 | 0.99% | 2.06% | 1.69%
COc1ccc(CC(=O)NC2CCN(c3ccnc4cc(Cl)ccc34)C2)cc1 (stereo unspecified) | -0.54% | -0.22% | -0.25%
COc1ccc(Nc2nccc(N3CCC(NC(=O)c4cccc(C#N)c4)C3)n2)cc1 (stereo unspecified) | 2.52% | 4.34% | 3.91%
O=C(Nc1cccc(CN2CCCN(Cc3ccccc3)CC2)c1)c1cc2ccccc2s1 | 1.27% | 1.24% | -4.49%
Fc1cccc(COc2ccc(Nc3ncnc4cc(/C=C/[C@@H]5CCCN5)sc34)cc2Cl)c1 | 5.81% | 0.95% | 1.52%
O=[N+]([O-])c1cccc(NC(=S)N2CCCN(Cc3ccc(Cl)cc3Cl)CC2)c1 | 2.36% | 3.32% | 3.01%
S=c1nc(-c2ccccc2)n2ccsc2n1 | 1.86% | 2% | 2.44%
